Measurements as given in PubChem BioAssay (NCATS).
Records with an inconclusive call do not appear. Active and inactive are the calls of the source. Calls come from the whole dose curve; as a rule, active = well fitted cell-killing curve with a large enough effect; inconclusive = small, poorly fitted or top-dose-only effect, or effect the other way; inactive = flat fitted curve, though single readings scatter.

Experiments:
Test in all cases: Primary qHTS to identify gynecologic anti-cancer compounds using libraries of approved drugs and bioactive compounds (AID 1345084); note: nearly all actives have a fitted effect of over 55% in size
C33A = conditions: Gynecologic cancer cell panel viability, ATPlite luminescence, 48 h; series mostly up to 57.5 µM
Method in brief: (§1)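 ATP-based viability (ATPlite), 1,000 cells/well, 16 h pre-incubation, 48 h compound at 37 C, 5% CO2, 15 min RT before read.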

CAOV3 = conditions: Gynecologic cancer cell panel viability, ATPlite luminescence, 48 h; series mostly up to 57.5 µM
Method in brief: as §1

CASKI = conditions: Gynecologic cancer cell panel viability, ATPlite luminescence, 48 h; series mostly up to 57.5 µM
Method in brief: as §1

Es-2 = conditions: Gynecologic cancer cell panel viability, ATPlite luminescence, 48 h; series mostly up to 57.5 µM
Method in brief: as §1

HeLa = conditions: Gynecologic cancer cell panel viability, ATPlite luminescence, 48 h; series mostly up to 57.5 µM
Method in brief: as §1

Hek293T = conditions: Gynecologic cancer cell panel viability, ATPlite luminescence, 48 h, control line for the selectivity index; series mostly up to 57.5 µM
Method in brief: as §1

JEG-3 = conditions: Gynecologic cancer cell panel viability, ATPlite luminescence, 48 h; series mostly up to 57.5 µM
Method in brief: as §1

OV90 = conditions: Gynecologic cancer cell panel viability, ATPlite luminescence, 48 h; series mostly up to 57.5 µM
Method in brief: as §1

PA-1 = conditions: Gynecologic cancer cell panel viability, ATPlite luminescence, 48 h; series mostly up to 57.5 µM
Method in brief: as §1

SKOV3 = conditions: Gynecologic cancer cell panel viability, ATPlite luminescence, 48 h; series mostly up to 57.5 µM
Method in brief: as §1

Tov-21-G = conditions: Gynecologic cancer cell panel viability, ATPlite luminescence, 48 h; series mostly up to 57.5 µM
Method in brief: as §1

Tov112D = conditions: Gynecologic cancer cell panel viability, ATPlite luminescence, 48 h; series mostly up to 57.5 µM
Method in brief: as §1

Measured: Potency

CC1OC2OC(=O)C3(C)CC4=C(CO)C5=C(CC(=O)C4(C)C(C1=O)C23)C(C)(C)OC(=O)C5 (configuration not stated)
inactive: all assays above

C=C1CCC2C(C)(C(=O)O)CCCC2(C)C1CC/C(=C\CO)CO (configuration not stated)
inactive: all assays above

CC(=O)OC[C@H]1O[C@H](O[C@]2(CO)O[C@H](CO)[C@@H](OC(=O)/C=C/c3ccccc3)[C@@H]2O)[C@H](O)[C@@H](O)[C@@H]1O
inactive: all assays above

CC(=O)O[C@@H]1[C@@H](CO)O[C@@](CO)(O[C@H]2O[C@H](COC(=O)/C=C/c3ccccc3)[C@@H](O)[C@H](O)[C@H]2O)[C@H]1O
inactive: all assays above

COc1cc2c(cc1O)[C@H](c1ccc(O[C@@H]3O[C@H](CO)[C@@H](O)[C@H](O)[C@H]3O)c(OC)c1)[C@@H](CO)[C@](O)(CO)C2
inactive: all assays above

CC(=O)O[C@@H]1c2c(C)coc2C(=O)[C@@]23O[C@@H]2CC[C@H](C)[C@@]13C
inactive: all assays above

C=C(C(=O)O)C1CCC2(C)CCC(O)C(C)(O)C2C1 (configuration not stated)
inactive: all assays above

CC(=O)OCC1(O)CCC2C(COC3OC(CO)C(O)C(O)C3OC(=O)/C=C/c3ccc(O)cc3)=COC(OC(=O)CC(C)C)C21 (configuration not stated)
inactive: all assays above

O=C(O)c1cn(C2CC2)c2cc(N3C[C@@H]4C[C@H]3CN4)c(F)cc2c1=O
inactive: all assays above

CC(=O)/C=C/[C@H]1[C@](C)(O)[C@@H](O)[C@H](OC(C)=O)C2C(C)(C)CCC[C@@]21C (some centres not stated)
inactive: all assays above

CC1CCC2(C=O)C(CO)=CCCC2C1(C)CC(=O)O (configuration not stated)
inactive: all assays above

C=CC(C)(C)C12C=C(OC)C(=O)N3C(C(C)C)C(=O)NC31N(OC)c1ccccc12 (configuration not stated)
inactive: all assays above

COc1cc(O)c2c(c1)C1=CC(O)C(O)CC1(C)OC2=O (configuration not stated)
inactive: all assays above

CC1=C2C[C@H]3O[C@@]3(C)CCC3O[C@@]3(C)C[C@@]2(O)OC1=O (some centres not stated)
inactive: all assays above

CC/C=C\[C@H](O)[C@H](O)C1=C(C)C(=O)[C@]2(O1)C(=O)N[C@@](OC)(C(=O)c1ccccc1)[C@@H]2O
inactive: all assays above

C=C[C@H]1[C@H](O[C@@H]2O[C@H](CO)[C@@H](O)[C@H](O)[C@H]2O)OC=C(C(=O)OC)[C@H]1C/C=C(/C=O)[C@@H]1C(C(=O)OC)=CO[C@@H](O[C@@H]2O[C@H](CO)[C@@H](O)[C@H](O)[C@H]2O)[C@@H]1C=C
inactive: all assays above
